# Most compounds without a hit are left out; they make up all but 3.8% or so of the library.
# Sfp inh = inhibitors of Bacillus subtilis Sfp phosphopantetheinyl transferase; Potency, µM, without a hit: largest response in the series, negative = inhibition, hits mostly inhibitors; Biochemical Sfp PPTase activity, qHTS; Q9F4F7; AID 1490; 310,000 tested, 3.5% active;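 further: the enzyme is Sfp with the accession as filed and its product quenches rhodamine fluorescence; 0% = enzyme reaction without inhibitor and -100% = no enzyme wells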
#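 Fluorescence-quenching assay: 15 nM Sfp-PPTase preincubated 15 min at room temperature with compound, then 5 uM rhodamine-CoA and 12.5 uM BHQ-2-labelled YbbR peptide added. Fluorescence (ex 525/em 598 nm) read at start and after 30 min; difference gives rate.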
# GCN5L2 inh = GCN5L2 (KAT2A) acetyltransferase inhibition; Q92830; GCN5L2 HAT assay, ThioGlo1 CoA-SH fluorescence; Potency, µM (series often up to 58.9 µM), for the others: top-dose activity change, negative = inhibition, most hits filed as inhibitors; 390,000 tested, 0.21% active
#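 qHTS, 1536-well. 20nM enzyme, pH 7.5 HEPES/EDTA/Tween-20 buffer; 15 min compound preinc., RT. Start: 75uM H3(1-25), 70uM AcCoA, 50uM ThioGlo1. Read Ex340/Em540 at t=0 (autofluorescence flag) and t=20 min.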
# GLS inhibitor = glutaminase GLS (human) inhibition; GLS enzymatic activity, qHTS titration; Potency, µM (series often up to 45.5 µM), for the others: at the highest dose activity change, negative = inhibition, most hits filed as inhibitors; 410,000 tested, 0.21% active; AID 624170
#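 Read-out is an Amplex red fluorescence increase coupled through glutamate oxidase and HRP, measured before and after 30 min room-temperature incubation. hKGA is in 45 mM KH2PO4 (pH 8.2) with 0.02% Tween-20; glutamine added as 1mM solution.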
# VDR inhibitor = blocks the human vitamin D receptor; AID 504847; VDR-SRC2-3 peptide fluorescence polarization, 2 h; Potency, µM, without a hit: max response, negative = inhibition, hits mostly inhibitors; 400,000 tested, 0.93% active
# Target sequence (P11473 whole entry, looked up): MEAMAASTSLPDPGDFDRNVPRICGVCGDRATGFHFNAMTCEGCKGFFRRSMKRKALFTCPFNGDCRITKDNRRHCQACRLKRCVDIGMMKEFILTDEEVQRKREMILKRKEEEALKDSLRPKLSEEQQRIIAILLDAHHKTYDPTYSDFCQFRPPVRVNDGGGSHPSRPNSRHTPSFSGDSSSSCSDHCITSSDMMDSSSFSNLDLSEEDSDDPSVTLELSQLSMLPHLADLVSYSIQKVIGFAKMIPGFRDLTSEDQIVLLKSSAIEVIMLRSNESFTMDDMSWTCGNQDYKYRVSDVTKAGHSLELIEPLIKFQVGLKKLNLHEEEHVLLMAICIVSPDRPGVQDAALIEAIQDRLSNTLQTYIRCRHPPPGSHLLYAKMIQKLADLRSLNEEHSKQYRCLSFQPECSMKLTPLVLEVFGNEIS
#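 Reagent solutions, kept cold and dark, are dispensed first; compounds are then pinned in at 23 nl, plates briefly spun, and incubated 2 h at ambient temperature. Inhibition of VDR–SRC2-3 peptide binding is read by fluorescence polarization.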
# TrxR1 substrate = substrates of rat thioredoxin reductase 1; O89049; purified TrxR1 substrate turnover, NADPH consumption readout; Potency, µM (top dose mostly 114 µM), without a hit: at the top dose activity change, negative = substrate turnover; 390,000 tested, 0.01% active; AID 588456; further: nearly all actives have a fitted effect of over 50% in size
#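 Rat TrxR1, dispensed at 90 nM, was prereduced with 400 uM NADPH (final) for 5 min at ~22 deg C, then incubated with compound 15 min before 400 uM selenite. A first-read NADPH fluorescence drop versus no-compound background flagged substrates.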
# TrxR1 inh = rat TrxR1 inhibition | O89049 | recombinant rTrxR1, NADPH fluorescence consumption, selenite substrate | 390,000 tested, 1% active | Potency, µM (doses to about 114 µM), without a hit: at the top dose activity change, negative = inhibition, actives largely listed as inhibitors; further: nearly all actives have a fitted effect of over 65% in size
#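 Rat TrxR1 (90 nM in the dispensed reagent) was pre-reduced with 400 uM NADPH for 5 min at room temperature, then incubated with compound for 15 min. After 400 uM selenite was added, NADPH fluorescence (Ex 340/Em 450 nm) was followed for 8 min.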
# * = called active by the depositor; ? = inconclusive; / = no result shown; [ ] = dose if it differs, or a comment. The call rests on the fitted dose curve; in most records, active means well fitted curve in the direction sought with a large enough effect; inconclusive means small, poorly fitted or top-dose-only effect, or another doubt; inactive means no such curve, though single readings can be large; an effect the other way counts as inactive or inconclusive. Unless noted, on the % scale 0 is the no-effect control and ±100 the full control effect; potency means the concentration at half of the fitted maximal effect.
SMILES,Sfp inh,GCN5L2 inh,GLS inhibitor,VDR inhibitor,TrxR1 substrate,TrxR1 inh
O=S(=O)(N1CCCCCC1)N1CCNCC1,3%,-1%,7%,3%,6%[57.1 µM],2%[57.1 µM]
COc1ccc([N+](=O)[O-])c(C=CC(=O)c2ccccn2)c1,/,/,-6%,/,/,/
COc1cc(/C=C2\C(=O)ON=C2c2ccccc2)cc(OC)c1OC,50µM*,0%,-7%,28µM*,5%,18µM*
CC1CN(C(=O)c2cc(S(=O)(=O)N3CCCCC3)ccc2Cl)CC(C)O1 (stereo not drawn),/,-6%,4%,9%,-2%,-2%
O=C(O)c1ccccc1NS(=O)(=O)c1cccc(C(F)(F)F)c1,7%,-15%,19%,-3%,4%[57.1 µM],7%
COc1ccc(NC(=S)NNc2ccc(S(=O)(=O)Nc3ccccc3C(=O)O)cc2[N+](=O)[O-])cc1,79µM*,?,65%,-3%,-3%,?
CCn1cc(C(=O)NCc2ccco2)c(=O)c2ccc(C)nc21,1%,-1%,-8%,3%,1%,29%[57.1 µM]
CCN(Cc1ccncc1)Cc1c(O)ccc2cc(Br)ccc12,45µM*,-2%,-12%,-16%,9%[57.1 µM],7.9µM*
CC(C)c1c(O)nc(SCCC(=O)O)[nH]c1=O,13%,-1%,9%,1%,7%,12%
NC(=S)N=Nc1ccc(NN=C(N)N)cc1,0.56µM*,?,45%,18µM*,-9%,20µM*
CCC(=O)Nc1ccc2oc(-c3cccc(C)c3)nc2c1,2%,-4%,?,?,152%,16%
CCn1c(C(=O)N2CCc3ccccc3C2)cc2oc3ccccc3c21,?,-5%,3%,-10%,-3%,17%
CN(C)CCNCCCOc1ccccc1-c1ccccc1,50µM*,-5%,/,/,/,/
CC(=O)Nc1ccc2sn(-c3ccccc3)c(=O)c2c1,/,/,6.3µM*,/,/,/
CN(C)CCNC(=O)c1ccc2c(=O)n(Cc3ccc(Cl)cc3)c(=S)[nH]c2c1,?,3%,-24%,-13%,-2%[57.1 µM],?
CN(C)c1ccc(N=Cc2nc(-c3ccccc3)oc2OC(=O)c2cccc(Br)c2)cc1,-3%,-2%,29%,?,-3%,-28%
CCOC(=O)N1CCN(CC(O)COCc2ccccc2)CC1 (stereo not drawn),17%,-5%,10%,1%,5%,18%[57.1 µM]
CC1=C(/C=C/C(C)=C/C=C/C(C)=C/C(=O)O)C(C)(C)CCC1O (stereo not drawn),5%,-3%,/,71µM*,/,/
CCOC(=O)c1c(-c2ccc(C)cc2)csc1NC(=O)c1nc(SCC)ncc1Cl,/,1%,-2%,14%,-4%,17%
CCOC(=O)c1c(NC(=O)/C=C\C(=O)O)sc(C)c1-c1ccccc1,20%,-1%,1%,-26%,6%[57.1 µM],11%[11.4 µM]
c1ccc(C2Nc3cccc4cccc(c34)N2)cc1,28µM*,-4%,7%,-15%,10%,?
N#Cc1c(-c2ccco2)c2c([nH]c1=S)CCCC2,4.5µM*,?,?,-10%,-6%,?
C#CCOc1c(Br)cc(/C=C2/C(=O)ON=C2C)cc1OCC,-68%,-6%,-7%,?,-2%,?
N#CC1=C2SCN(Cc3ccccc3)CN2C(=O)CC1c1ccccc1F (stereo not drawn),2µM*,-16%,-14%,50µM*,7%[57.1 µM],?
O=[N+]([O-])c1ccc2nc(NCCCO)nc(-c3ccccc3)c2c1,?,-5%,4%,?,1%,0%
SMILES,Sfp inh,GCN5L2 inh,GLS inhibitor,VDR inhibitor,TrxR1 substrate,TrxR1 inh
O=C(COc1ncnc2sccc12)Nc1cccc(S(=O)(=O)N2CCCC2)c1,-7%,-3%,-14%,-12%,-2%,19%
Fc1ccccc1Nc1ncnc2c1nc1n2CCCCC1,/,-4%,-4%,-1%,1%,12%
C(=Nc1ccc(Nc2ccccc2)cc1)c1ccc2ccccc2c1,45µM*,0%,34%,-7%,-4%,?
O=C(CCC1CCCC1)Nc1ccccc1-c1ccccc1,-18%,-2%,2%,-2%,-15%,-10%
CN1CCN(c2ncc3nc(CCc4ccccc4)c(=O)n(Cc4cccs4)c3n2)CC1,28µM*,?,/,?,/,/
CCN(CC)CCN1C(=O)C(=O)/C(=C(/O)c2ccc3c(c2)CC(C)O3)C1c1ccc(OC)cc1 (stereo not drawn),22%,-4%,15%,-3%,-18%,45µM*
Cc1cc2nc(CO)[nH]c2cc1C,12%,-4%,1%,-10%,14%[57.1 µM],10%[2.29 µM]
Brc1ccc(/C=C2\C=Cc3ccccc32)cc1,/,/,/,/,1%,32µM*
CCc1ccccc1N1CC23C=CC(O2)C(C(=O)O)C3C1=O (stereo not drawn),14%,3%,25%,89µM*,7%[57.1 µM],9%[57.1 µM]
CC(=O)CCc1oc2c([N+](=O)[O-])cccc2c1-c1ccc(C)o1,8.9µM*,5%,2%,-26%,3%,?
CN1CCN(Cc2c(O)ccc3cc(Br)ccc23)CC1,-7%,-9%,7%,?,-5%,35µM*
O=C(CCC1CCCCC1)Nc1ccccc1-c1ccccc1,4%,3.2µM*,-10%,10%,2%,18%
CC(NC(=O)C1CCC1)c1ccc2c(c1)OCO2 (stereo not drawn),12%,2%,-11%,12%,5%,14%
Nc1ccc2nn(-c3ccccc3)nc2c1,-17%,?,-6%,-8%,42%[57.1 µM],25%[57.1 µM]
Cn1c(=O)[nH]c(=O)c2c1nc(Br)n2C/C=N/NC(N)=S,56µM*,2%,/,/,/,/
NS(=O)(=O)c1ccc(CCNC(=O)COC(=O)Cc2ccc(Cl)cc2)cc1,/,/,-4%,/,/,/
CCOc1ccc(C2NC(=O)NC(c3ccccc3)=C2C(C)=O)cc1OC (stereo not drawn),16%,2%,2%,-5%,-3%,20%
N#C/C(=C\c1coc2ccccc2c1=O)C(N)=S,-103%,?,3%,?,-7%[57.1 µM],-25%[57.1 µM]
